Inconclusive results are not listed. A number with no mark means an inactive call. Activity calls are given as the source filed them. Calls come from the whole dose curve; as a rule, active = well fitted inhibition curve with a large enough effect; inconclusive = small, poorly fitted or top-dose-only effect; inactive = flat fitted curve, though single readings scatter.
Potency is the fitted concentration of half-maximal effect.

The test system of the experiment is Zika virus NS2B-NS3 protease. As to the kind of experiment: Primary screen GU AMC qHTS for Zika virus inhibitors (AID 1347154).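 For activity change, negative = inhibition: 0% = no-inhibitor control and -100% = no-enzyme control.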 Note: nearly all actives have a fitted effect of over 70% in size. The conditions noted are these: Zika NS2B-NS3 unlinked protease, AMC fluorogenic substrate; series mostly up to 54.1 µM; activity change, negative = inhibition: at the top concentration. The text has this:
Avindra Nath, Ph.D., National Institute of Neurological Disorders and Stroke (NINDS), Bethesda, MD
Radhakrishnan Padmanabhan, Ph.D., Georgetown University (GU), Washington D.C.
Zika Virus causes congenital defects, including microcephaly and is associated with Guillain-Barre syndrome, eningoencephalitis and myelitis in infected adult. […] Using a target-based approach, we hope to establish a screening paradigm to uncover novel, cell-active NS2B-NS3 protease (Zika Virus) specific inhibitors from NCATS' collection of small molecules using qHTS.
Early Translation Branch (ETB)
National Center for Advancing Translational Sciences (NCATS), Rockville, MD
National Institute of Health (NIH), Bethesda, Maryland
Padmanabhan lab provided the NS2B hydrophilic domain and NS3 protease domain in a noncovalent complex used for the unlinked assay. Control compound aprotinin is obtained from Thermo Scientific (#78432; Waltham, Massachusetts). NS2B-NS3 AMC substrate (Bz-Nle-Lys-Arg-Arg-AMC; Nle-KRR-AMC) purchased from Bachem (#I-1995; Torrance, CA). Ac-VKTGKR-AMC purchased from Genscript or Bachem, Ac-FAAGKR-AMC purchased from Genscript, Ac-GLVKRR-AMC purchased from Genscript, Ac-LKKR-AMC purchased from Genscript.
GU AMC unlinked NS2B-NS3 protease qHTS protocol
Briefly, 3 microL of Zika virus unlinked NS2B-NS3 protease (25 nM for linked final concentration), in assay buffer (10 mM Tris-HCl pH 8.0 with 0.01% Tween 20) was dispensed into a 1,536-well solid-bottom black plate (Greiner Bio One, Monroe, NC). […] Plates were then read immediately on a ViewLux High-throughput CCD imager (PerkinElmer, Waltham, MA) equipped with standard UV fluorescence optics (340(30) nm excitation, 450(20) nm emission) then incubated (room temperature, protected from light) for 15 minutes (~20% conversion). The change in fluorescence intensity over the 15-minute reaction period was normalized against no-inhibitor and no-enzyme controls and the resulting percent inhibition data were fitted to a 4-parameter Hill equation. Aprotinin was used as the intraplate control.
With `CC(C(=O)OC1CC2CCC(C1)N2C)c1ccc(Br)cc1` (stereo not given), the “activity change, negative = inhibition” value was -3.89%.
Same read-out and setting: to `Clc1ccc(C2=CCC[C@H]3CC[C@@H]2N3)cn1` belongs 5.72%; to `N[C@@H](CCCCP(=O)(O)O)C(=O)O`, -16.2%; to `CCN(CC)CCO[C@H]1CC[C@@]2(C)C(=CC[C@@H]3[C@H]2CC[C@]2(C)C(=O)CC[C@H]32)C1`, -3.16%.
On to `C[C@@]1(CO)[C@H](O)CC[C@@]2(C)[C@H]1CC[C@H]1C[C@@H]3C[C@@]12CC[C@]3(O)CO`, for which the “activity change, negative = inhibition” value is 11.5% [at 104 µM].
The same measure, in the same setting: in the case of `N[C@H](CP(=O)(O)O)C(=O)O` it was -8.27%; in that of `Cn1cc(C(=O)C(=O)N[C@H]2CN3CCC2CC3)c2ccccc21`, 1.17%; in that of `CSCC[C@H](NC(=O)[C@H](Cc1ccccc1)NC(=O)CNC(=O)CNC(=O)[C@@H](N)Cc1ccc(O)cc1)C(=O)O`, -0.9% [at 6.83 µM].
Still for that read-out and setting: to `O=C1Nc2ccccc2C2(CCN(CCc3ccc(C(F)(F)F)cc3)CC2)O1` belongs -5.45%; to `CC1(C)N(O)C(c2ccc(C(=O)O)cc2)=[N+]([O-])C1(C)C`, 7.85%; to `CCCCC/C=C\C/C=C\CCCCCCCC(=O)NCCO`, 7.86% [at 6.83 µM].
Still for that read-out and setting: in the case of `CC(=O)C1CCC2C3CCC4CC(C)(O)CCC4(C)C3CCC12C` (stereo not given) it was 10.2%; in that of `COc1cc(CCN)ccc1O`, 1.38%; in that of `C[C@@H]1OC(=O)[C@H]2C[C@H]3CCCC[C@@H]3[C@@H](/C=C/[C@H]3CCC[C@H](C)N3C)[C@@H]12`, 12.5%.
For `C(=C\c1ccccc1)/CN1CCN(CCOC(c2ccccc2)c2ccccc2)CC1`, the “activity change, negative = inhibition” value was 2.57%.
Same read-out and setting: to `O[C@@H]1[C@H](O)[C@H]2[C@@H](O)CCN2C[C@@H]1O` belongs 8.72%; to `Oc1ccc2c3c1O[C@H]1c4oc5ccccc5c4C[C@@]4(O)C(C2)N(CC2CC2)CC[C@]314`, -4.22%; to `COc1ccc(CCN)cc1O`, 3.76%.
Still for that read-out and setting: to `O=C1NCN(c2ccccc2)C12CCN(C[C@H]1COc3ccccc3O1)CC2` belongs 21.1%; to `CC(C)(c1ccc(OC[C@@H]2CO2)cc1)c1ccc(OC[C@H]2CO2)cc1`, 7.54%.
The same measure, in the same setting: to `Fc1ccc(C(OCCN2CCN(C/C=C\c3ccccc3)CC2)c2ccc(F)cc2)cc1` belongs 5.28%; to `C[C@H](NC(=O)[C@@H](N)Cc1ccc(O)cc1)C(=O)NCC(=O)N(C)[C@@H](Cc1ccccc1)C(=O)N[C@H](CO)CCS(C)=O` (stereo not given in full), 4.8% [at 6.83 µM].
Take `C[C@]12CC[C@H]3[C@@H](C[C@H](F)C4=CC(=O)CC[C@@]43C)[C@@H]1CC[C@@H]2O`: the “activity change, negative = inhibition” value was 12.8%.
With `C(=C/c1ccccc1)/CN1CCN(CCOC(c2ccccc2)c2ccccc2)CC1`, the “activity change, negative = inhibition” value was -0.0032%.
On the same count and under the same terms, to `C=C(C)[C@H]1C2C(=O)O[C@H]1[C@H]1OC(=O)[C@@]34O[C@@H]3C[C@]2(O)[C@@]14C` belongs 8.4%; to `COc1ccc2[nH]cc(CCN(C)C)c2c1`, 12.7%.
In the case of `Clc1ccc([C@@H]2C[C@H]3CC[C@@H]2N3)cn1`, the “activity change, negative = inhibition” value is 4.8%.
On the same count and under the same terms, in the case of `O=C1NC(=O)c2c1c1c3ccccc3[nH]c1c1[nH]c3ccccc3c21` it was 22.1%; in that of `C[C@@H]1O[C@@H](O[C@H]2C[C@@H](O)[C@]3(CO)[C@@H]4C(CC[C@]3(O)C2)[C@@]2(O)CC[C@H](C3=CC(=O)OC3)[C@@]2(C)C[C@H]4O)[C@H](O)[C@H](O)[C@H]1O` (stereo not given in full), -7.39%.
As for `CNc1ccc2oc(C[C@H]3O[C@]4(CC[C@H]3C)O[C@H]([C@H](C)C(=O)c3ccc[nH]3)[C@H](C)C[C@H]4C)nc2c1C(=O)O`, the “activity change, negative = inhibition” value was 5.37%.
Still for that read-out and setting: in the case of `C=CCN1C[C@H](C)N([C@H](c2ccc(C(=O)N(CC)CC)cc2)c2cccc(O)c2)C[C@H]1C` it was -0.212%; in that of `C[C@@H]1O[C@@H](O[C@H]2C[C@@H](O)[C@]3(CO)C4C(CC[C@]3(O)C2)[C@@]2(O)CC[C@H](C3=CC(=O)OC3)[C@@]2(C)C[C@H]4O)[C@H](O)[C@H](O)[C@H]1O` (stereo not given in full), 7.03%.
As for `NCCc1ccccc1`, the “activity change, negative = inhibition” value was 7.61%.
For `Clc1cncc(N2CCNCC2)n1`, the Potency is 15 µM (active).
Turning to `c1ccc(C2CNCc3ccccc32)cc1` (stereo not given), the “activity change, negative = inhibition” value is -5.62%.
For the compound `N[C@@H](Cn1ccc(=O)n(Cc2ccc(C(=O)O)cc2)c1=O)C(=O)O`, the “activity change, negative = inhibition” value is 3.16%.
For `CN1CC[C@@H]2CN3CCc4cccc(c43)[C@H]2C1`, the “activity change, negative = inhibition” value is -4.1%.
Still for that read-out and setting: in the case of `CCN1C[C@]2(COC)CC[C@H](OC)[C@@]34C5C[C@@H]6[C@@H](OC)C[C@@]7(OCO[C@@]7([C@@H](O)C23)[C@@H]14)C5[C@H]6OC` (stereo not given in full) it was 11.9%.
On the same count and under the same terms, to `C=CCN1CC[C@]23c4c5ccc(O)c4O[C@@H]2C(=O)CC[C@]3(O)[C@H]1C5` belongs 4.95%; to `C[N+]1(C)CCc2cc3c(cc2C1C1OC(=O)c2c1ccc1c2OCO1)OCO3` (stereo not given), 0.621%.

The values are drawn from PubChem BioAssay (NCATS).
